In PubChem BioAssay AID624450 (Southern Research Specialized Biocontainment Screening …, 2012):
Calls of active or inactive are those of the source. No rule for the calls is given here.

assay: Vero 76 cell cytotoxicity, cytotoxicity control for VEEV inhibitor project, set 7 (AID 624450); conditions: Vero 76 cell viability, cytotoxicity counter-screen; series mostly up to 25 µM

SMILES | outcome
CCN1CCN(Cc2nc3ccc([N+](=O)[O-])cc3c(=O)n2C)CC1 | inactive
COc1cccc(-n2c(CN3CCNCC3)nc3ccc([N+](=O)[O-])cc3c2=O)c1 | inactive
O=c1c2cc([N+](=O)[O-])ccc2nc(CN2CCNCC2)n1-c1ccsc1 | inactive
CCN1CCN(Cc2nc3ccc(C(=O)O)cc3c(=O)n2-c2ccccc2)CC1 | inactive
COc1ccc(-n2c(CN3CCNCC3)nc3ccc([N+](=O)[O-])cc3c2=O)cc1 | inactive
CCN1CCN(Cc2nc3ccc([N+](=O)[O-])cc3c(=O)n2-c2ccccc2F)CC1 | inactive
COc1ccccc1-n1c(CN2CCNCC2)nc2ccc([N+](=O)[O-])cc2c1=O | inactive
